ChEMBL document CHEMBL4513216, “Probing the Open Global Health Chemical Diversity Library for Multistage-Active Starting Points for Next-Generation Antimalarials” (ACS Infect Dis, 2020)
The whole screen tested about 69,000 compounds, of which about 8,600 (12%) showed an effect of 50% or more. Only a selection was taken, and strong results are over-represented in it overall.

system: Plasmodium berghei; test: Screen against P. berghei liver stage (PbLuc), transformed with Luciferase, at 10uM; format: functional, HepG2; settings: tested at 10 uM

SMILES | INHIBITION [%]
COCCC(Cc1cccc(Br)c1)C(=O)O (stereo not given) | 9
CC1(NC(=O)Cc2csc(-c3ccccc3Cl)n2)CCS(=O)(=O)C1 (stereo not given) | 34.6
CCOCCCNC(=O)CCSCc1csc(C)n1 | 63.8
O=C(CCn1ncc2c(Cl)cccc21)NCCCn1cccn1 | -2.28
O=C1NC2(CCN(CC3CC3)CC2)CC1c1ccccc1 (stereo not given) | 52.6
c1cc2c(cc1C1(CNC3=NCCN3)CCCC1)OCCO2 | 27.6
O=C(Cn1cncn1)NCC1(O)CCCc2ccccc21 (stereo not given) | 10.9
C[C@@H]1CN(C(=O)c2cccn2C)C[C@]12CCN(c1ccsc1)C2=O | 8.93
NC1CCCN(C(=O)c2csc(-c3ccc(C(F)(F)F)cc3)n2)CC1 (stereo not given) | 32.4
COc1ccc(Br)cc1CN(C)C(C)c1nc(C)no1 (stereo not given) | 4.82
CC(=O)N1CCn2c(C(=O)N(C)C)cnc2C1 | 47.8
Cc1cnn(CC2CN(Cc3noc(C4CC4)n3)CCO2)c1 (stereo not given) | -12.2
Cn1c(=O)oc2cc(S(=O)(=O)N3CCC(c4ccccc4)C3)c(Cl)cc21 (stereo not given) | 55
O=C(CN1CCCC(c2ccn[nH]2)C1)Nc1nncs1 (stereo not given) | 56.3
CC(=O)N1CCN(C(=O)Nc2ccccc2Cl)[C@H]2CS(=O)(=O)C[C@H]21 | 72
COCc1nc(CNc2cccc(-c3ncon3)c2)cs1 | -42.1
COc1ccc(C(=O)CCc2nc(C3CC3)no2)cc1F | -19.1
CCOCC(=O)N1CCC2(CC1)CN(Cc1cccnc1)C(=O)CO2 | -47.9
O=C(c1ccnnc1)N1C[C@@H]2CN(c3ncccn3)C[C@@H]2C1 | 21.7
Cn1cccc1C(=O)N1C[C@@H]2C[C@@H](c3nnc(C4CC4)o3)O[C@@H]2C1 | 43.9
O=C(Cc1cccnc1)N1CCC2(CCN(CC3CCCCC3)C2)CC1 | 26.4
Cc1nccc(N2CCCC(c3nnc(Cn4ccnc4C)n3C)C2)n1 (stereo not given) | 1.74
CSCc1cc(F)ccc1CNCc1ccncc1 | 24.2
O=c1c2cnc(N3CCCCC3)nc2ccn1-c1ccccc1F | -2.04
O=C1CC2(CCN(Cc3ccccn3)C2)CN1c1cncnc1 (stereo not given) | -3.41
Cn1ccc(C2CCCCCN2C(=O)c2cccnc2)n1 (stereo not given) | -1.16
O=C(c1ccncc1)N1CCCC1c1cccc(Br)c1 (stereo not given) | 15.1
CCN1CCN(C(=O)NCCOc2ccc3c(c2)OCO3)CC1 | 2.63

SMILES | INHIBITION [%]
CC(=O)N1CCC(c2ccnc(Nc3cncnc3)n2)CC1 | -2.11
COCC(=O)NCc1nn(CCN2CCCC2)c(=O)c2ccccc12 | 31.3
CN(C)CC(=O)Nc1ccc(C(=O)N(C)CCc2cn[nH]c2)cc1 | 38.2
Cc1ccc(=O)n(Cc2csc(N(C)C3CC3)n2)n1 | -40.6
O=C1c2cccnc2OC(CN2CCOCC2)CN1C1CCC1 (stereo not given) | -10.3
COC1CCN(C(=O)C2CC(=O)N(c3ccccc3Br)C2)CC1 (stereo not given) | 61.7
COCCN(C)C[C@@H]1CN(C(=O)c2sc3ccccc3c2C)C[C@@H]1CO | 17.6
CC(CCc1ccccc1)NC(=O)CN1CCOCC1 (stereo not given) | 20.8
CCN1CCc2cc(-c3cncn3CCNC3CCS(=O)(=O)C3)ccc21 (stereo not given) | 27.6
Fc1cccc(O[C@@H]2C[C@H]3CN(Cc4ccccn4)CCN3C2)c1 | 85.4
CCC(=O)N1CCC2(CC1)CN(CCO)Cc1ccccc12 | -16.2
COc1ccc(F)c(CN2CCCC(c3cc(O)nc(C)n3)C2)c1 (stereo not given) | 25.8
CCOc1ccccc1CNS(=O)(=O)c1ccc2c(c1)CCCC(=O)N2 | 19.4
CCN1CCN(C(=O)C2CCOC2)c2ccccc21 (stereo not given) | 48.3
CCN(Cc1cccnc1)C1CCN(c2ccccc2)C1=O (stereo not given) | -2.27
Cc1ccc(N2CC[C@]3(O)CCN(CCN4CCCC4=O)C[C@@H]3C2)nn1 | -2.25
CCOCC1CN(C(=O)c2ccncn2)Cc2cnn(C)c21 (stereo not given) | 1.48
CCOC(=O)N1CC(=O)N(Cc2cccc(OC)c2OC)CC(O)C1 (stereo not given) | 0.284
Cn1ccc(C(=O)N2CCC3(CCN3c3ncccn3)C2)n1 (stereo not given) | 22.6
c1csc(-c2nc(CN3CCCC3Cn3cccn3)co2)c1 (stereo not given) | 17.5
CC(=O)N1C[C@@H](c2ccsc2)[C@@H]2CN(Cc3ccccc3C)CC[C@@H]21 | 64.9
CCn1cc(-c2cc(C(F)(F)F)n(CCCN)n2)cn1 | 8.53
CN1CCN(C(=O)N2CCC3(CCCN(C4CCOCC4)C3=O)C2)CC1 (stereo not given) | -1.15
CN(C)C[C@]12COC[C@H]1CN(C(=O)CCc1ccccc1)C2 | 6.66
CN(C)C(=O)CO[C@H]1CO[C@@]2(CCN(Cc3ccsc3)C2)C1 | 24
O=C([C@@H]1COC[C@H]2CN(C3CCCC3)C[C@H]21)N1CCCO1 | 35.4
COc1ccc(CCN(C)CCS(=O)(=O)c2ccc(Cl)cc2)cc1OC | 63.7
